Screens as filed in PubChem BioAssay.
MazEF act – activators of E. coli MazEF toxin-antitoxin RNase, primary screen, biochemical, fluorescence, uHTS; Endoribonuclease toxin MazF (Escherichia coli (strain K12)), P0AE70; FAM/BHQ RNA-DNA oligo cleavage fluorescence, 5 h; activation, % at 20 µM; 350,000 tested, 0.32% active; in the data active means activation above about 50%
Anthrax LF prot – Bacillus anthracis LF protease inhibitors, primary screen, biochemical, multiplex microsphere, MLPCN library; Lethal factor (Bacillus anthracis), P15917; multiplex microsphere protease cleavage assay; inhibition, % at 10 µM; 360,000 tested, 0.12% active; AID 588501, 2011; further: plate controls were buffer without enzyme for full effect and enzyme alone for no effect
BoNT-A LC inh2 – BoNT/A light chain protease inhibitors, primary screen, biochemical, flow cytometry, MLPCN library. Botulinum neurotoxin type A light chain protease (Clostridium botulinum A str. ATCC 3502). multiplex microsphere protease substrate cleavage. inhibition, % at 10 µM. 360,000 tested, 0.17% active. AID 588499, 2011; further: plate controls were buffer without enzyme for full effect and enzyme alone for no effect
Autofluor counter – counter-screen for toxin protease inhibitors: compound fluorescence; compound autofluorescence counterscreen, microsphere flow cytometry; hits give high values; 360,000 tested, 3.1% active; fluorescence intensity (concentration not given with the values); in the data active means fluorescence intensity above about 16000; inconclusive means no clear call, values can overlap the other calls
BoNT F protease – BoNT/F light chain protease inhibitors, primary screen, biochemical, flow cytometry, MLPCN library. Botulinum neurotoxin type F light chain protease (Clostridium botulinum). Multiplex microsphere protease cleavage assay. inhibition, % at 10 µM. 360,000 tested, 0.22% active. AID 588497, 2011; in the data active means inhibition above about 35%, passing the limit was not always enough; inconclusive means no clear call, values can overlap the other calls; further: plate controls were buffer without enzyme for full effect and enzyme alone for no effect
PfHsp40 rescue – rescue of yeast from PfHsp40 toxicity, primary screen, S. cerevisiae, ATP luminescence | AID 504582, 2011 | S. cerevisiae expressing PfHsp40, growth rescue | 340,000 tested, 0.68% active | growth rescue, % at 12.5 µM; in the data active means growth rescue above about 28%, passing the limit was not always enough; inconclusive means no clear call, values can overlap the other calls;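 further: yeast W303a lacking pdr1 and pdr3 grown in galactose medium; growth measured after three days at 30 °C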
The depositor's hits bear a star. In the library only some 4.3% were active in any assay of this set; here they are far more common. Unless noted, no stated cut-off is given here; in the data, active means inhibition above about 30%; inconclusive means no clear call, values can overlap the other calls; inactive means below that.

Screening Cn1c(CNC(=O)c2ccc(Cl)cc2)nnc1SCC(=O)N1CCOCC1 returned MazEF act -8, Anthrax LF prot 2, BoNT-A LC inh2 1, Autofluor counter 4068, BoNT F protease 11 and PfHsp40 rescue 0.
For O=C(Nc1ccccc1)NC1(C(=O)NCc2ccco2)CCCCC1 the results were MazEF act 3, Anthrax LF prot -8, BoNT-A LC inh2 -3, Autofluor counter 17118*, BoNT F protease -6 and PfHsp40 rescue 0.
Cc1cc(C)nc(/N=C(\N)C2=C(O)CC(C)(C)CC2=O)n1 was read as MazEF act 1, Anthrax LF prot -2, BoNT-A LC inh2 0, Autofluor counter 21038*, BoNT F protease -4 and PfHsp40 rescue -1.
COc1ccccc1-n1ccn(CC(=O)Nc2ccc(C)cc2Cl)c(=O)c1=O was read as MazEF act -1, Anthrax LF prot -4, BoNT-A LC inh2 0, Autofluor counter 5452, BoNT F protease -1 and PfHsp40 rescue 0.
Screening C#CCOC(=O)c1ccccc1C(=O)N(CC)CC returned MazEF act -1, Anthrax LF prot 0, BoNT-A LC inh2 inconclusive, Autofluor counter 17452*, BoNT F protease -7 and PfHsp40 rescue 0.
Screening CCOc1ccc(NC(=O)CN(C)C(=O)CCCn2c(=O)oc3ccccc32)cc1OCC returned MazEF act 2 and PfHsp40 rescue -1.
For O=C(N/N=C/c1ccncc1)c1ccncc1 the results were MazEF act -2, Anthrax LF prot -3, BoNT-A LC inh2 0, Autofluor counter 2837, BoNT F protease -8 and PfHsp40 rescue -1.
Screening CCNC(=O)C1CN(S(=O)(=O)c2ccccc2)CCN1S(=O)(=O)c1ccccc1 (stereo unspecified) returned MazEF act 5, Anthrax LF prot 1, BoNT-A LC inh2 0, Autofluor counter 9897, BoNT F protease 5 and PfHsp40 rescue -1.
Screening COc1ccc(CNC(=O)Cn2cnc3c(=O)n(C)c(=O)n(C)c32)cc1 returned MazEF act -1, Anthrax LF prot 0, BoNT-A LC inh2 -3, Autofluor counter 21079*, BoNT F protease -4 and PfHsp40 rescue 1.
`O=[N+]([O-])c1ccc(/C=N/n2c(C3CCCCC3)n[nH]c2=S)cc1` gave MazEF act -6, Anthrax LF prot 0, BoNT-A LC inh2 inconclusive, Autofluor counter 22651*, BoNT F protease -2 and PfHsp40 rescue -1.
Screening COc1cc(OC)nc(NC(C)=O)n1 returned MazEF act -6, Anthrax LF prot -1, BoNT-A LC inh2 -4, Autofluor counter 23958*, BoNT F protease -4 and PfHsp40 rescue 1.
`CCN1C(=O)C(Cc2nc3ccccc3c(=O)n2-c2ccccc2)c2ccccc21` (stereo unspecified) gave MazEF act 1, Anthrax LF prot -2, BoNT-A LC inh2 inconclusive, Autofluor counter 19070*, BoNT F protease 4 and PfHsp40 rescue -1.
For Nc1ccccc1-c1nnn(CC(=O)Nc2ccc3c(c2)OCCO3)n1 the results were MazEF act -17, Anthrax LF prot 0, BoNT-A LC inh2 2, Autofluor counter 5856, BoNT F protease -2 and PfHsp40 rescue 0.
Screening CC1=C(C(=O)N2CCCCCC2)CC(CC(=O)NCc2cccc3ccccc23)C(=O)N1CCC1=CCCCC1 (stereo unspecified) returned Anthrax LF prot -10, BoNT-A LC inh2 0, Autofluor counter 5531 and BoNT F protease -3.
Screening COc1ccc2c(c1)C(C1=C(O)CC(C)(C)CC1=O)C1=C(CC(C)(C)CC1=O)O2 (stereo unspecified) returned MazEF act 5, Anthrax LF prot -4, BoNT-A LC inh2 -4, Autofluor counter 24480*, BoNT F protease -4 and PfHsp40 rescue 0.
CC(C)c1cc(C(N)=O)c(NC(=O)C2CCC2)s1 was read as MazEF act -10, Anthrax LF prot 0, BoNT-A LC inh2 1, Autofluor counter 21955*, BoNT F protease 4 and PfHsp40 rescue -1.
For CC(=O)N(C)C1=C(N2CCOCC2)C(=O)c2ccccc2C1=O the results were MazEF act 0, Anthrax LF prot -3, BoNT-A LC inh2 -4, Autofluor counter 24878*, BoNT F protease -4 and PfHsp40 rescue 0.
